# JMJD2A Tudor inh: JMJD2A Tudor domain (human) inhibition; 4.4% of 390,000 active; Potency, µM (highest dose often 114 µM), inactives show at the highest dose activity change, negative = inhibition, usual class: inhibitors; O75164; AlphaScreen JMJD2A-Tudor / H3K4me3 peptide binding; AID 504339; also: % is scaled to controls: 0 for no effect and ±100 for the full control effect; nearly all actives have a fitted effect of over 50% in size
# Sfp PPTase inh: blocks B. subtilis Sfp PPTase activity; Biochemical Sfp PPTase activity, qHTS; Potency, µM, for the others: largest response in the series, negative = inhibition, hits mostly inhibitors; AID 1490; Q9F4F7; 3.5% of 310,000 active;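 also: the enzyme is Sfp with the accession as filed and its product quenches rhodamine fluorescence; 0% = enzyme reaction without inhibitor and -100% = no enzyme wells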
#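 Step 1, compound plus 15 nM Sfp-PPTase, 15 min, room temperature. Step 2, add rhodamine-CoA (5 uM) and BHQ-2-YbbR (12.5 uM). Step 3, read 525/598 nm fluorescence at 0 and 30 min.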
# L3MBTL1 inh: inhibitors of human L3MBTL1; Q9Y468; AlphaScreen L3MBTL1–H3K9me1 peptide binding; Potency, µM (top dose mostly 57.1 µM), inactives show at the top dose activity, negative = inhibition, usual class: inhibitors; 0.66% of 230,000 active; AID 485360; also: % is scaled to controls: 0 for no effect and ±100 for the full control effect; nearly all actives have a fitted effect of over 60% in size
#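 L3MBTL1 (50 nM) pre-complexed 30 min with biotinylated H3(1-15)K9me1 peptide (75 nM), then compounds added for 30 min at room temperature; AlphaScreen streptavidin donor/nickel chelate acceptor beads (10 ug/mL final) read after 30 min dark incubation.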
# G9a block: inhibitors of human histone lysine methyltransferase G9a; Q96KQ7; G9a H3K9 monomethylation, AlphaScreen, 2 h; Potency, µM (highest dose often 102 µM), inactives show at the highest dose activity, negative = inhibition, hits mostly inhibitors; 8.8% of 350,000 active; also: % is scaled to controls: 0 for no effect and ±100 for the full control effect; nearly all actives have a fitted effect of over 75% in size
#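 Readings reflect AlphaScreen signal from monomethyl-H3K9 antibody detection. HMT at 20 nM; substrate b-H3K9 500 nM; cofactor SAM 20 uM; 2 h RT reaction; compounds tested as titrations in qHTS with 15 min preincubation.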
# HP1b binding inh: inhibitors of HP1-beta chromodomain binding to methylated histone tails; AlphaScreen HP1-beta / biotin-H3K9me3 peptide binding; Potency, µM (series often up to 114 µM), for inactives: at the top dose activity change, negative = inhibition, most hits filed as inhibitors; 0.56% of 390,000 active; also: nearly all actives have a fitted effect of over 70% in size
#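 AlphaScreen: HP1-beta (50 nM) preformed 30 min with biotin-H3(1-18)K9me3 peptide (50 nM) in PBS pH 7.4, 0.01% Tween-20. Compound added for 30 min at RT, then streptavidin donor/nickel chelate acceptor beads (10 ug/mL) for 30 min.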
# BAZ2B inh: inhibitors of human BAZ2B bromodomain; 4.4% of 360,000 active; Potency, µM (highest dose often 114 µM), for the others: at the top dose activity change, negative = inhibition, actives largely listed as inhibitors; Q9UIF8; AlphaScreen BAZ2B-H3K14Ac peptide displacement; also: % is scaled to controls: 0 for no effect and ±100 for the full control effect; nearly all actives have a fitted effect of over 60% in size
# Target sequence (Q9UIF8 whole entry, looked up): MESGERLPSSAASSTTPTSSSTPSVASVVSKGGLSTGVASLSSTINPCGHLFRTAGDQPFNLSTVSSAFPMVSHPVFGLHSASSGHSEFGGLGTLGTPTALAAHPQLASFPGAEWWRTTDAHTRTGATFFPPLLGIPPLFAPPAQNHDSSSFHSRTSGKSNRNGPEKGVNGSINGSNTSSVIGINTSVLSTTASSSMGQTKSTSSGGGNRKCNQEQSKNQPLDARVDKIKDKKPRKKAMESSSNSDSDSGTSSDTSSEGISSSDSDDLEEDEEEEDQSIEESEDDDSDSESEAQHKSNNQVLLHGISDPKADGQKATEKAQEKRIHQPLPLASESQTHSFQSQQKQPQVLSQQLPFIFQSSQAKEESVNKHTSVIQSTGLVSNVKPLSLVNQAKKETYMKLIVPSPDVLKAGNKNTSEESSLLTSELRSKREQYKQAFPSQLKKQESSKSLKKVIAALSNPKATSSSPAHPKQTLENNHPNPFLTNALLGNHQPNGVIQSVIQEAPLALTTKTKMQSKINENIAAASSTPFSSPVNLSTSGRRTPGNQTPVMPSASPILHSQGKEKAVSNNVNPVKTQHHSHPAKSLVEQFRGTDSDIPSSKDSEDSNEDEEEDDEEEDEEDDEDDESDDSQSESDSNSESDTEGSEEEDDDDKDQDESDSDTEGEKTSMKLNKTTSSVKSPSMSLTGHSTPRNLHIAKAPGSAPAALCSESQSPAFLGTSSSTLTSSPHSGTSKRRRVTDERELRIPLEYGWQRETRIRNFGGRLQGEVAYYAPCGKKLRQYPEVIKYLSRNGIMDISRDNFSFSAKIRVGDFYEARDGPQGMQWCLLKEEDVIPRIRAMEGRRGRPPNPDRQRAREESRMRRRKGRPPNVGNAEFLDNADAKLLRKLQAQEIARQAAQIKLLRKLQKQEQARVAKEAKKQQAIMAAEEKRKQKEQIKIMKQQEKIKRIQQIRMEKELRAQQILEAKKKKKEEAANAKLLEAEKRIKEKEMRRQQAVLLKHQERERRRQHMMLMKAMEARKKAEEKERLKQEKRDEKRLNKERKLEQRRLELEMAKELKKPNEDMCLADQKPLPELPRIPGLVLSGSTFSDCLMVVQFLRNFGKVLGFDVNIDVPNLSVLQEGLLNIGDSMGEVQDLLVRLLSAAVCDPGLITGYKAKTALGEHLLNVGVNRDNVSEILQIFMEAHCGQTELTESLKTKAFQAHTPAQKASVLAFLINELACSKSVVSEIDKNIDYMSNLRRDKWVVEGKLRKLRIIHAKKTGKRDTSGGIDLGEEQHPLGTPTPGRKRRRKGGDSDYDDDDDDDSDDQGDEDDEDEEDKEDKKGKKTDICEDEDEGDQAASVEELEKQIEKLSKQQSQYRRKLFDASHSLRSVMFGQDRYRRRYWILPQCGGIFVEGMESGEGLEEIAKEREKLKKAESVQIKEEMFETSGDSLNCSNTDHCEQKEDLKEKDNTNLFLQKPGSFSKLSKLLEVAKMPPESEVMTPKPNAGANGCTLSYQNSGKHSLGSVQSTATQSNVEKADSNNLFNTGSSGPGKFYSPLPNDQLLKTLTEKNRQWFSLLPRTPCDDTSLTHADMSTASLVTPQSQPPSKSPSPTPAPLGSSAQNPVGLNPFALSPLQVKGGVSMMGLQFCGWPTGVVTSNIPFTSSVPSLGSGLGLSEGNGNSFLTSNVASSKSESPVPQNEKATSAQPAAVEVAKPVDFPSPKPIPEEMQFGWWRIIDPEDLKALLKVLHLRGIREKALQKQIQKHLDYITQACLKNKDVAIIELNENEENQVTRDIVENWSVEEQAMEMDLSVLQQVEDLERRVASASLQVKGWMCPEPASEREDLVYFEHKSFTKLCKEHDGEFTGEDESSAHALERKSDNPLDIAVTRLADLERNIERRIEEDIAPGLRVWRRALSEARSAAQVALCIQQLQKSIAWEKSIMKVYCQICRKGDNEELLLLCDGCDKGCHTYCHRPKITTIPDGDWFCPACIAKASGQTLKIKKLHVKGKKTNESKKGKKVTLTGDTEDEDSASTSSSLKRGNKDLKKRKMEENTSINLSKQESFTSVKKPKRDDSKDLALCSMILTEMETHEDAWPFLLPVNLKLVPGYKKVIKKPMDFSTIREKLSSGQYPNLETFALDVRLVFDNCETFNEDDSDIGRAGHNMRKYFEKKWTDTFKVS
#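 AlphaScreen luminescence quantifies BAZ2B engagement of H3K14Ac peptide; the protein and biotinylated peptide are both at 50 nM final, buffer PBS pH 7.4 with 0.01% Tween-20, all steps at room temperature.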
# * = called active by the depositor; ? = inconclusive; . = no result shown; [ ] = remark or other dose. Most compounds without a hit are left out; they make up all but 12% or so of the library. Calls follow the shape of the dose curve; as a rule, active = well fitted curve in the direction sought with a large enough effect; inconclusive = small, poorly fitted or top-dose-only effect, or another doubt; inactive = no such curve, though single readings can be large; an effect the other way counts as inactive or inconclusive. Potency is read from the fitted curve at half-maximal effect.
SMILES,JMJD2A Tudor inh,Sfp PPTase inh,L3MBTL1 inh,G9a block,HP1b binding inh,BAZ2B inh
N#CC1=C2SCN(C3CCCCC3)CN2C(=O)CC1c1ccc(Cl)cc1 (stereo not given),16µM*,.,.,2µM*,?,.
COc1ccc(S(=O)(=O)N2CCc3ccccc32)cc1C(=O)N(CC(C)C)C1CCS(=O)(=O)C1 (stereo not given),-16%,.,22%,?,25%,-2%
CC/C(O)=C1\C(=O)CCCC1=NCCc1c(C)[nH]c2ccc(C)cc12,-7%[11.4 µM],7%,.,-43%,-24%,?
CCCCn1c(NC(C)=O)c(C#N)c2nc3ccccc3nc21,11%,-6%,-3%,?,28%,-6%
COc1ccc(CN2CCNC(=O)C2CC(=O)NCCc2nc(C)c(C)s2)cc1C (stereo not given),?,-13%,.,45µM*,5%,-30%
CCn1c(CNC(=O)c2ccc(OC)cc2)nnc1SCC(=O)Nc1ccc(F)cc1,-3%,.,.,6%[59 µM],29%,-3%
C[N+]1(CCCCC[N+]2(C)CCCC2)CCCC1,.,3%,.,12%,.,.
COC(=O)C1=CO[C@@H](O[C@H]2OC(CO)C(O)C(O)C2O)C2C1CC(O)C2C (stereo not given in full),.,10%,.,.,.,.
CC(=O)N1CCc2cc(CNS(=O)(=O)c3ccccc3C(F)(F)F)ccc21,-16%,.,.,3%[59 µM],16%[57 µM],8%
C=CCn1c(-c2cc3c(s2)CCC(CC)C3)n[nH]c1=S (stereo not given),?,22%,?,11µM*,-15%,-29%
Cc1nn(-c2cccc(Cl)c2)c2nc(C(F)(F)F)[nH]c(=O)c12,-4%,19%,-8%,-7%[59 µM],39%,1%
Cn1c2cc(C(=O)O)sc2c2cnn(Cc3ccccc3F)c(=O)c21,-25%,.,.,.,.,.
CCOc1ccc2nc3cc(NCc4ccc(OC)cc4)ccc3c(N)c2c1,?,32µM*,.,35µM*,38%,?
O=C(O)[C@H]1CCCNC1,.,11%,.,.,.,.
COc1ccc(C2C=C(c3ccc(C)cc3)Nc3c(C(=O)Nc4ccccc4)cnn32)cc1 (stereo not given),42%,.,.,32%[59 µM],89%,22%
Cc1ccc(S(=O)(=O)c2cnc(SCC(=O)Nc3cccc(Cl)c3)nc2N)cc1C,-22%,.,.,-7%[59 µM],1%,-32%
CN(C)/C=C1\C(=O)ON=C1c1ccccc1,-8%,10%,11%,?,23%,-2%
NS(=O)(=O)c1ccc(CCNC(=O)CNCCc2ccc(C(F)(F)F)cc2)cc1,18µM*,-5%,.,-1%,-7%,50µM*
C=CCNc1nc(C(=O)OCC(=O)c2ccccc2)cs1,-12%,8%,.,.,10%,?
CCN(CC)CCCN1C(=O)C(=O)/C(=C(/O)c2ccc3c(c2)OCCO3)C1c1ccco1 (stereo not given),-10%,3%,-1%,50µM*,21%,-24%
COC(=O)C1=C(C)N(Cc2ccccc2)C(=NCCc2c[nH]c3ccccc23)N[C@H]1c1ccccc1,?,?,-6%,-28%[12.7 µM],-13%,56µM*
COc1cc(/C=C2/SC(=S)N(CC(=O)O)C2=O)ccc1OC(=O)c1cccs1,?,?,.,50µM*,?,?
CNc1nc(-c2ccc3c(c2)CCN3C(=O)c2ccc(F)cc2)cs1,-27%,-5%,9%,32µM*,9%,?
C#CCOCCOCCOCCNc1nc(N2CCN(C(=O)[C@H](CCC(=O)O)n3cc(C(N)[C@H](C)CC)nn3)CC2)nc(N2CCN(C(=O)[C@H](Cc3ccc(O)cc3)n3cc(C(N)[C@H](C)CC)nn3)CC2)n1 (stereo not given in full),40µM*,9%,-13%,-130%[59 µM],76%,50µM*
COC(=O)[C@@H]1C[C@H]1[C@@H](NC(=O)c1cnccn1)c1ccccc1,.,29%,.,.,.,.
SMILES,JMJD2A Tudor inh,Sfp PPTase inh,L3MBTL1 inh,G9a block,HP1b binding inh,BAZ2B inh
COc1cc(OC)c(CNC2CCCCCC2)cc1Br,10µM*,14%,.,35µM*,-12%,?
COc1cc(NC(=O)C2CCCN(S(=O)(=O)c3cn(C)cn3)C2)cc(OC)c1 (stereo not given),-11%,.,.,17%[59 µM],14%,-5%
O=C(O)c1ccc(NC(=O)c2cccc(C(=O)Nc3ccc(C(=O)O)cc3)n2)cc1,?,-6%,.,22µM*,58%,-34%
Cc1ccc(N2C(=O)CSCC2=O)cc1,-5%,4%,.,7%[12.7 µM],24%,-3%
COc1ccc(-c2n(CC(=O)OC3CC(C)CCC3C(C)C)c3ccccc3[n+]2C)cc1 (stereo not given),-11%,6%,-13%,1.1µM*,24%,?
COc1ccc(CC2C(=O)OC(C)(C)OC2=O)cc1,35µM*,15%,-1%,40µM*,16%,-8%
COc1ccccc1NC(=O)CSc1oc(-c2ccccc2)nc1S(=O)(=O)c1ccccc1,-24%,.,.,?,10%,-4%
COc1ccc(-c2c(O)c3c(OC)c4c(cc3oc2=O)OC(C)(C)C=C4)cc1,.,-5%,.,.,.,.
COc1ccc(C(=O)/C=C/C(=O)N(CC(=O)NC2CCCCC2)Cc2ccc(F)cc2)c(O)c1,-21%,8.9µM*,12%,.,24%,-13%
CN(C)c1cccc(C(=O)NN2C(=O)NC3(CCCCC3)C2=O)c1,5%,.,?,-3%[12.7 µM],29%,-5%
COc1ccc(-c2cc(C(=O)N3CCN(c4ccccc4)CC3)c3ccccc3n2)cc1,-29%,8%,1%,40µM*,6%,-38%
Cn1c(SCc2nc3ccccc3[nH]2)nnc1-c1cccnc1,-8%,8%,-9%,0%[59 µM],33%,-22%
CCN(c1ncnc2c1cnn2-c1cc(Cl)ccc1C)C1CCCCC1,-9%,.,.,0%[59 µM],49%,14%
Cc1c(C(=O)Nc2ccccc2Cl)oc2ccc(S(=O)(=O)N3CCCCC3)cc12,-18%,.,.,6%[59 µM],19%,-14%
CCOc1ccccc1N(CC)C(=O)c1cc2c(=O)[nH]c3ccc(C)cc3c2s1,3%,.,.,22%[59 µM],26%,-19%
COc1ccccc1NC(=O)Cn1c(=O)n(-c2cccc(C(C)=O)c2)c(=O)c2c3c(sc21)CN(C(C)=O)CC3,-14%,.,.,-22%[59 µM],25%,-11%
CCc1ccc(N2CCn3c2nc2c3c(=O)n(CCc3ccccc3)c(=O)n2C)cc1,-10%,.,.,-29%[59 µM],53%,-8%
COc1ccc(OCCSc2nnc(CC(=O)Nc3cccc(Cl)c3Cl)n2C)cc1,?,-18%,.,3.2µM*,8%,-12%
Cc1c(NC(=O)CSc2ccc3c(c2)OCCO3)c(=O)n(-c2ccccc2)n1C,50µM*,20%,1%,-24%,?,19%
